# Experimental data from PubChem BioAssay.
# The source made the active and inactive calls. Unless noted, how the calls were made is not given here.
# Assays:
# [1] = tested on: XIP peptide (Xip251-270) binding; test: small-molecule binders of XIP peptide, primary screen, biochemical, small-molecule microarray, fluorescence 635/667 nm, 0.1 µg/mL protein (AID 1182); settings: fluorescent protein binding, 635 nm, higher = more signal, called active from +8 up or from −8 down
# XIP peptide (Xip251-270) = test: small-molecule binders of XIP peptide, primary screen, biochemical, small-molecule microarray, fluorescence 635/667 nm, 0.5 µg/mL protein (AID 1183); settings: small-molecule microarray binding, fluorescence 635 nm; higher = more signal
# [2] = Plasmodium falciparum growth inhibition, primary screen, strain 3D7, DAPI fluorescence, 100 nL (AID 1184);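 further: parasites grown inside human red blood cells in medium with human serum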; settings: P. falciparum 3D7 growth, 3 d, higher = more signal
# [3] = target: Homeobox protein Hox-A13 (Mus musculus) (UniProt Q62424); test: inhibitors of HoxA13-DNA binding, primary screen, biochemical, fluorescence polarization, labeled oligonucleotide (AID 1185); settings: 15 min, higher = more signal, called active from +8 up or from −8 down
# Homeobox protein Hox-A13 (Mus musculus), sequence (Q62424 whole entry, looked up): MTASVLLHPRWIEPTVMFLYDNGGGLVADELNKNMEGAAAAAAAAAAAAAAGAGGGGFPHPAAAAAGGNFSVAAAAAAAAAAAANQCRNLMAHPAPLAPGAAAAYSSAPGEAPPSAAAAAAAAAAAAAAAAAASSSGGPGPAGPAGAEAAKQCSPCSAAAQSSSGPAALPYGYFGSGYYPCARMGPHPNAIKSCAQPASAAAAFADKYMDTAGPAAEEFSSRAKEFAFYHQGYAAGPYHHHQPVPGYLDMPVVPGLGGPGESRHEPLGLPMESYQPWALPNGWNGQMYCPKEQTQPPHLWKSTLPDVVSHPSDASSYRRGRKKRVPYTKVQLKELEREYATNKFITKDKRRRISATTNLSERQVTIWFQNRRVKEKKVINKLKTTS
# [4] = inhibitors of hydroxyurea-induced Chk1 phosphorylation, primary screen, imaging, HeLa, phospho-Chk1 antibody, percent positive cells (AID 1186); settings: hydroxyurea-induced phospho-Chk1 immunofluorescence imaging, higher = more signal
# [5] = inhibitors of hydroxyurea-induced Chk1 phosphorylation, primary screen, imaging, HeLa, phospho-Chk1 nuclear intensity (AID 1187); settings: hydroxyurea-induced phospho-Chk1 immunofluorescence imaging, higher = more signal
Structure (SMILES),composite z-score [1],composite z-score (XIP peptide (Xip251-270)),z-score [2],z-score [3],z-score [4],z-score [5]
O=C(NCc1ccccc1)[C@@]1(Cc2ccccc2)N=C(c2ccc(OCCCO)cc2)O[C@H]1c1ccccc1,1.46 (inactive),0.684,-2.39,-1.7 (inactive),-0.306 (inactive),0.0631 (inactive)
O=C1OCCC/C=C\[C@H]2OC34C=CCN(Cc5ccccc5)C(=O)[C@H]3N(CCCCCCO)C(=O)[C@@H]4C12 (stereo partly drawn),0.704 (inactive),-0.819,-0.364,-5.34 (inactive),-0.121 (inactive),0.0626 (inactive)
C=CCC(OC(C)=O)[C@@H]1[C@@H](N(Cc2ccc(-c3cccc(C(F)(F)F)c3)o2)C(=O)Cc2ccc(F)cc2)c2cc(OCCCO)ccc2N1C(=O)Cc1ccc(OC)cc1 (stereo partly drawn),0.664 (inactive),-0.0147,-1.61,-1.69 (inactive),0.0521 (inactive),0.633 (inactive)
COc1cc(OC)c(C(O)C2C=CC3C(=O)NC(=O)C3N2Nc2ccc(Cl)cc2Cl)cc1Br (stereo not drawn),1.11 (inactive),0.369,-0.0679,-5.65 (inactive),0.66 (inactive),0.862 (inactive)
COCCOC(=O)N1C(=O)[C@@]2(c3cc(C#CCCO)ccc31)[C@H](C(=O)N1CCc3cc(OC)c(OC)cc3C1)[C@H]1C(=O)O[C@H](c3ccccc3)[C@H](c3ccccc3)N1[C@@H]2c1ccc(O)cc1,1.55 (inactive),0.798,-0.439,-2.01 (inactive),-0.463 (inactive),-0.656 (inactive)
COCCOC(=O)N1C(=O)[C@@]2(c3ccccc31)[C@H](c1ccccc1OCCO)N1[C@H](c3ccccc3)[C@H](c3ccccc3)OC(=O)[C@H]1[C@@H]2C(=O)Nc1nc2ccccc2s1,0.219 (inactive),0.823,-0.697,0.922 (inactive),0.002 (inactive),0.122 (inactive)
COCCOC(=O)N1C(=O)[C@@]2(c3cc(C#CC4(O)CCCCCC4)ccc31)[C@H](c1ccc(O)cc1)N1[C@H](c3ccccc3)[C@H](c3ccccc3)OC(=O)[C@H]1[C@@H]2C(=O)Nc1nc2ccccc2s1,1.18 (inactive),0.708,-0.326,-1.3 (inactive),0.227 (inactive),0.428 (inactive)
O=C1O[C@H](c2ccccc2)[C@H](c2ccccc2)N2[C@H]1[C@@H](C(=O)O)[C@]1(C(=O)Nc3ccc(C#CC4=CCCCC4)cc31)[C@H]2c1ccccc1OCCO,0.746 (inactive),0.745,-1.86,-2.65 (inactive),0.144 (inactive),-0.0653 (inactive)
